PubChem BioAssay (NCATS)
Inconclusive results are not listed. Where a call stands in place of a potency, no number is given. Activity calls are given as the source filed them. Calls follow the shape of the dose curve; as a rule, active = well fitted inhibition curve with a large enough effect; inconclusive = small, poorly fitted or top-dose-only effect; inactive = flat fitted curve, though single readings scatter. Where a SMILES comes first, the peptide text is derived from it. The star is where a group is joined. AMC = Cc1cc(=O)oc2cc(N*)ccc12; Cbz = O=C(OCc1ccccc1)*

target: Calcium and integrin-binding protein 1 (Homo sapiens) (UniProt Q99828); experiment: Primary qHTS for Identification of Calcium Integrin Binding Protein 1 (CIB1) Competitor (AID 1508620); conditions: CIB1-GST / FITC-alphaIIb peptide fluorescence polarization; series mostly up to 57.7 µM; also: top concentration of the series differs between compounds
Method in brief: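 Fluorescence polarization competition: GST-tagged CIB1 (1 uM final) preincubated with compound 15 min at room temperature, then FITC-labelled alphaIIb peptide (100 nM final) added. After 15 min at room temperature, polarization read at Ex 480/Em 540.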

Chain of Calcium and integrin-binding protein 1 (Homo sapiens) (Q99828 whole entry, looked up): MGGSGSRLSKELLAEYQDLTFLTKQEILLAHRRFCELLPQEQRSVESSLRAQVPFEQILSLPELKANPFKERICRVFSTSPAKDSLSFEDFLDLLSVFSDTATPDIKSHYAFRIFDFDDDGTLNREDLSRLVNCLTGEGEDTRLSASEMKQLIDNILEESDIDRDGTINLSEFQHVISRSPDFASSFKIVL

Compound | Potency
C=C(CCO[C@@H]1O[C@H](CO)[C@@H](O)[C@H](O)[C@H]1O)C(=O)O | inactive
C=C1C2CCC3C(CCC4[C@@]3(C)CCC[C@@]4(C)C(=O)O)(C2)[C@@H]1OC(=O)/C(C)=C\C (some centres undefined) | inactive
O=C(/C=C/c1ccc(O)cc1)O[C@@H]1C[C@@](O)(C(=O)O)C[C@@H](O)[C@@H]1O | inactive
C=C1CC2C3(C)C=CC(=O)OC(C)(C)C3CC(OC(C)=O)C2(C)C2C(=O)OC(C)C(=O)C12C (centres undefined) | inactive
CO[C@@H]1[C@]2(O)C(=O)N3/C=C\C(C)(C)c4[nH]c5ccccc5c4/C=C\3C(=O)N2[C@]23[C@H](CO)C(C)(C)N2c2ccccc2[C@]13O | inactive
COc1cc(C)c(C(=O)O[C@@H]2[C@H](O)[C@@H](CO)O[C@H]2n2ccc(=O)[nH]c2=O)c(OC)c1 | inactive
CN1CCN(C(=O)c2cc3cc(Cl)ccc3[nH]2)CC1 | inactive
C=C1CC23CC(=O)C4C(CO)(CO)CCCC4(C)C2CCC1C3 (centres undefined) | inactive
CC(C)=CCc1cc(O[C@@H]2O[C@H](CO[C@@H]3OC[C@](O)(CO)[C@H]3O)[C@@H](O)[C@H](O)[C@H]2O)ccc1O | inactive
C/C=C/C1OC2=C(C(=O)OC2(C)O)C(O)C1O (centres undefined) | inactive
Cc1cc(=O)oc2cc(NC(=O)[C@H](CCC(=O)O)NC(=O)[C@H](CC(C)C)NC(=O)[C@H](CC(C)C)NC(=O)OCc3ccccc3)ccc12 (Cbz-Leu-Leu-Glu-{AMC}) | inactive
O=C(O[C@H]1[C@H](Oc2ccc(O)cc2CO)O[C@H](CO)[C@@H](O)[C@@H]1O)c1ccccc1 | inactive
CCC/C=C/C=C/C1CC(O)C(O)C(=O)C1CO (centres undefined) | inactive
C=C1CC23CC1CCC2C12OC(=O)C(C)(C(O)C(O)C1O)C2C3C(=O)O (centres undefined) | inactive
C=CC(C)(C)C12Nc3c(ccc4c3OC(C)(C)C=C4)C1(O)CC1C(=O)N3CCCC3C(=O)N12 (centres undefined) | inactive
COCC1OC(OC(C)(C)C2CCC3(C)C=C(C4CCC5C4(C)CC(O)C4OC(C(C)(C)O)CCC45C)CCC3O2)C(NC(C)=O)C(O)C1O (centres undefined) | inactive
CCCCCOC(=O)Nc1nc(=O)n(C2O[C@H](C)[C@@H](O)[C@H]2O)cc1F (some centres undefined) | inactive
COc1ccc(C(=O)OC2C3C=COC(OC4OC(CO)C(O)C(O)C4O)C3C3(CO)OC23)cc1OC (centres undefined) | inactive
COc1cncc(C#Cc2ccccn2)c1 | inactive
COc1cc(C2Oc3c(OC)cc(CCCO)cc3C2CO)ccc1O (centres undefined) | inactive

Compound | Potency
COC(=O)[C@]1(Cc2ccc(O)c(CC=C(C)C)c2)OC(=O)C(O)=C1c1ccc(O)cc1 | inactive
COc1cc(/C=C/C(=O)O[C@H]2[C@H](O)[C@@H](CO)O[C@@]2(CO)O[C@H]2O[C@H](CO)[C@@H](O)[C@H](O)[C@H]2O)cc(OC)c1O | inactive
CC(C)=CCC/C(C)=C/CO[C@@H]1O[C@H](CO[C@@H]2OC[C@](O)(CO)[C@H]2O)[C@@H](O)[C@H](O)[C@H]1O | inactive
CC1=C2C[C@@]3(C)C(CCC[C@@H]3C)C(O)C2(O)OC1=O (some centres undefined) | inactive
OC[C@H]1O[C@@H](OC[C@H]2O[C@@H](OCc3ccccc3)[C@H](O)[C@@H](O)[C@@H]2O)[C@H](O)[C@@H](O)[C@@H]1O | inactive
Cc1ccc(C)c(S(=O)(=O)n2cnc3ccccc32)c1 | inactive
C/C=C(/C)C(=O)OC1C2OC2C2(CO2)C2C3OC(=O)C(C)C3CCC12C (centres undefined) | inactive
CC1(C)C=Cc2c(ccc3c2N=C2C(C)(C)[C@@H]4C[C@]56CCCN5C(=O)[C@@]4(C[C@]23O)NC6=O)O1 | inactive
C=C(CC/C=C(\C)C(=O)O)C1(O)CC=C(C)CC1 (centres undefined) | inactive
CC1(C)CC[C@]2(C(=O)O[C@@H]3O[C@H](CO)[C@@H](O)[C@H](O)[C@H]3O)CC[C@]3(C)C(=CCC4[C@@]5(C)C[C@@H](O)[C@H](O)[C@@](C)(CO)C5[C@H](O)C[C@]43C)C2C1 (some centres undefined) | inactive
C=C1C[C@]23C[C@@]1(O)CC[C@H]2[C@@]12C=C[C@H](O)[C@@](C)(C(=O)O1)[C@H]2[C@@H]3C(=O)O | inactive
COC(=O)C1=CO[C@@H](O[C@@H]2O[C@H](CO)[C@@H](O)[C@H](O)[C@H]2O)[C@@H]2[C@@H](C)[C@@H](O)C(O)[C@H]12 (some centres undefined) | inactive
OC[C@@]1(O)CO[C@@H](OC[C@H]2O[C@@H](OCc3ccccc3)[C@H](O)[C@@H](O)[C@@H]2O)[C@@H]1O | inactive
CC(C/C=C/C(C)(C)O)C1CCC(C)(O)C(O)C1 (centres undefined) | inactive
C[C@H]1CCN2C[C@]34C[C@@]5(C(=O)Nc6c5ccc5c6OC=CC(C)(C)O5)C(C)(C)C3C[C@]12C(=O)N4C (some centres undefined) | inactive
O=C(C1OC1/C=C/c1ccc2c(c1)OCO2)N1CCCCC1 (centres undefined) | inactive
OC[C@H]1O[C@@H](OCc2ccccc2)[C@H](O[C@@H]2OC[C@@H](O)[C@H](O)[C@H]2O)[C@@H](O)[C@@H]1O | inactive
COc1cc(C)c(C(=O)NC2C(C)OC(OC3CCC(C)C4C3C=C(C)C3/C(C)=C\CC/C(C)=C/C5(C)C=C(C(=O)O)C(C)CC56OC(=O)/C(=C(\O)C34C)C6=O)C(O)C2(C)O)c(O)c1 (centres undefined) | inactive
COC(=O)C1=CO[C@@H](O[C@@H]2O[C@H](CO[C@@H]3O[C@H](CO)[C@@H](O)[C@H](O)[C@H]3O)[C@@H](O)[C@H](O)[C@H]2O)[C@@H]2C(CO)=CC[C@H]12 | inactive
